PubChem BioAssay AID1159580 (chemical genetic matrix, 2015)
Hit rate of the full screen: of about 5,500 compounds, about 2,000 (36%) were called active. Roughly 18% stayed inconclusive and do not appear here. No stated cut-off is given here; in the data, active means normalized growth mostly below about 0.91 (no sharp cut-off); inconclusive means no clear call, values can overlap the other calls; inactive means mostly above about 0.92. The list shows a part of the results.

Experiment: chemical genetic growth profiling, strain panel (AID 1159580);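 further: tested at 20 µM; growth read once vehicle control cultures reached saturation at 30 °C; 1 = growth at the plate median or of vehicle wells; lower values mean less growth of the strain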
Conditions: growth OD

Measured: normalized growth

COC1=C[C@@H]2[C@@H]3Cc4ccc(OC)c(O)c4[C@]2(CCN3C)CC1=O
inactive: S. cerevisiae deletion strains, locus YJR075W, strain HOC1, hits give low values 0.928 | S. cerevisiae deletion strains, locus YKL009W, strain mrt4, hits give low values 0.978 | S. cerevisiae deletion strains, locus YKL068W, hits give low values 0.977 | S. cerevisiae deletion strains, locus YKL085W, strain MDH1 (second series), hits give low values 0.979 | S. cerevisiae deletion strains, locus YKL085W, strain MDH1, hits give low values 0.979 | S. cerevisiae deletion strains, locus YKL160W, strain elf1, hits give low values 0.996 | S. cerevisiae deletion strains, locus YKL190W, strain CNB1, hits give low values 0.977 | S. cerevisiae deletion strains, locus YKR001C, strain vps1, hits give low values 0.992 | S. cerevisiae deletion strains, locus YKR026C, strain gcn3, hits give low values 1 | S. cerevisiae deletion strains, locus YKR091W, strain srl3, hits give low values 0.984 | S. cerevisiae deletion strains, locus YLL001W, strain dnm1, hits give low values 0.997 | S. cerevisiae deletion strains, locus YLL026W, hits give low values 0.982 | S. cerevisiae deletion strains, locus YLL041C, strain sdh2, hits give low values 1 | S. cerevisiae deletion strains, locus YLR027C, strain aat2, hits give low values 1 | S. cerevisiae deletion strains, locus YLR039C, strain RIC1, hits give low values 0.98 | S. cerevisiae deletion strains, locus YLR058C, strain SHM2, hits give low values 0.976 | S. cerevisiae deletion strains, locus YLR102C, strain apc9, hits give low values 0.971 | S. cerevisiae deletion strains, locus YLR113W, strain HOG1, hits give low values 1.01 | S. cerevisiae deletion strains, locus YLR221C, strain rsa3, hits give low values 0.993 | S. cerevisiae deletion strains, locus YLR258W, strain gsy2, hits give low values 0.987 | S. cerevisiae deletion strains, locus YLR262C, strain YPT6 (second series), hits give low values 0.999 | S. cerevisiae deletion strains, locus YLR262C, strain YPT6, hits give low values 0.926 | S. cerevisiae deletion strains, locus YLR268W, strain sec22, hits give low values 0.967 | S. cerevisiae deletion strains, locus YLR320W, strain mms22, hits give low values 1 | S. cerevisiae deletion strains, locus YLR330W, strain CHS5, hits give low values 0.999 | S. cerevisiae deletion strains, locus YLR342W, strain FKS1 (second series), hits give low values 1.03 | S. cerevisiae deletion strains, locus YLR342W, strain FKS1, hits give low values 1 | S. cerevisiae deletion strains, locus YLR357W, strain rsc2, hits give low values 0.943 | S. cerevisiae deletion strains, locus YLR370C, strain arc18, hits give low values 1 | S. cerevisiae deletion strains, locus YLR371W, strain rom2, hits give low values 0.952 | S. cerevisiae deletion strains, locus YLR384C, strain iki3, hits give low values 0.987 | S. cerevisiae deletion strains, locus YLR418C, strain cdc73, hits give low values 0.969 | S. cerevisiae deletion strains, locus YML016C, strain PPZ1, hits give low values 0.979 | S. cerevisiae deletion strains, locus YML032C, strain rad52, hits give low values 0.985 | S. cerevisiae deletion strains, locus YML120C, strain ndi1, hits give low values 1 | S. cerevisiae deletion strains, locus YML124C, strain tub3, hits give low values 0.986 | S. cerevisiae deletion strains, locus YMR058W, strain fet3, hits give low values 1.01 | S. cerevisiae deletion strains, locus YMR078C, strain ctf18, hits give low values 0.977 | S. cerevisiae deletion strains, locus YMR125W, strain sto1, hits give low values 0.975 | S. cerevisiae deletion strains, locus YMR129W, hits give low values 1 | S. cerevisiae deletion strains, locus YMR205C, strain PFK2, hits give low values 0.985 | S. cerevisiae deletion strains, locus YMR231W, strain pep5, hits give low values 0.995 | S. cerevisiae deletion strains, locus YMR263W, strain SAP30, hits give low values 0.962 | S. cerevisiae deletion strains, locus YMR307W, strain GAS1, hits give low values 1.03 | S. cerevisiae deletion strains, locus YNL067W, strain RPL9B, hits give low values 0.988 | S. cerevisiae deletion strains, locus YNL071W, strain lat1, hits give low values 0.996 | S. cerevisiae deletion strains, locus YNL128W, strain TEP1, hits give low values 0.961 | S. cerevisiae deletion strains, locus YNL153C, strain GIM3, hits give low values 0.96 | S. cerevisiae deletion strains, locus YNL183C, strain NPR1, hits give low values 0.959 | S. cerevisiae deletion strains, locus YNL209W, strain ssb2, hits give low values 1.01 | S. cerevisiae deletion strains, locus YNL233W, strain BNI4, hits give low values 0.979 | S. cerevisiae deletion strains, locus YNL248C, strain rpa49, hits give low values 0.978 | S. cerevisiae deletion strains, locus YNL250W, strain rad50, hits give low values 0.981 | S. cerevisiae deletion strains, locus YNL271C, strain bni1, hits give low values 0.988 | S. cerevisiae deletion strains, locus YNL298W, strain CLA4, hits give low values 0.96 | S. cerevisiae deletion strains, locus YNL307C, strain MCK1, hits give low values 0.989 | S. cerevisiae deletion strains, locus YNL322C, strain KRE1 (second series), hits give low values 0.975 | S. cerevisiae deletion strains, locus YNL322C, strain KRE1, hits give low values 0.98 | S. cerevisiae deletion strains, locus YNR049C, strain mso1, hits give low values 1.01 | S. cerevisiae deletion strains, locus YNR052C, strain pop2, hits give low values 0.982 | S. cerevisiae deletion strains, locus YOL006C, strain TOP1, hits give low values 0.942 | S. cerevisiae deletion strains, locus YOL012C, strain htz1 2.19 | S. cerevisiae deletion strains, locus YOL147C, strain pex11, hits give low values 0.992 | S. cerevisiae deletion strains, locus YOR001W, strain rrp6, hits give low values 1.01 | S. cerevisiae deletion strains, locus YOR061W, strain CKA2, hits give low values 0.962 | S. cerevisiae deletion strains, locus YOR069W, strain VPS5, hits give low values 0.987 | S. cerevisiae deletion strains, locus YOR070C, strain gyp1, hits give low values 0.986 | S. cerevisiae deletion strains, locus YOR080W, strain dia2, hits give low values 0.999 | S. cerevisiae deletion strains, locus YOR083W, strain WHI5, hits give low values 0.974 | S. cerevisiae deletion strains, locus YOR106W, strain vam3, hits give low values 0.997 | S. cerevisiae deletion strains, locus YOR136W, strain idh2, hits give low values 0.988 | S. cerevisiae deletion strains, locus YOR144C, strain elg1, hits give low values 0.986 | S. cerevisiae deletion strains, locus YOR184W, strain ser1, hits give low values 0.99 | S. cerevisiae deletion strains, locus YOR231W, strain MKK1, hits give low values 0.998 | S. cerevisiae deletion strains, locus YOR265W, strain rbl2, hits give low values 1.01 | S. cerevisiae deletion strains, locus YOR270C, strain vph1, hits give low values 0.996 | S. cerevisiae deletion strains, locus YOR290C, strain snf2, hits give low values 0.987 | S. cerevisiae deletion strains, locus YOR316C, strain cot1, hits give low values 0.965 | S. cerevisiae deletion strains, locus YPL051W, strain arl3, hits give low values 0.985 | S. cerevisiae deletion strains, locus YPL055C, strain LGE1, hits give low values 0.9 | S. cerevisiae deletion strains, locus YPL078C, strain atp4, hits give low values 0.983 | S. cerevisiae deletion strains, locus YPL106C, strain sse1, hits give low values 0.961 | S. cerevisiae deletion strains, locus YPL240C, strain hsp82, hits give low values 0.985 | S. cerevisiae deletion strains, locus YPL241C, strain CIN2, hits give low values 0.985 | S. cerevisiae deletion strains, locus YPL256C, strain CLN2, hits give low values 1.02 | S. cerevisiae deletion strains, locus YPR119W, strain clb2, hits give low values 0.984 | S. cerevisiae deletion strains, locus YPR141C, strain kar3, hits give low values 0.945 | S. cerevisiae deletion strains, locus YPR163C, strain tif3, hits give low values 0.983 | S. cerevisiae deletion strains, locus YPR167C, strain met16, hits give low values 0.979 | S. cerevisiae deletion strains, strain wtn01, hits give low values 0.992 | S. cerevisiae strains, strain wild type, hits give low values 0.992
